Assay results reported in PubChem BioAssay AID1851 (National Center for Advancing Translational Sciences (NCATS), 2009).
Out of some 16,000 compounds screened, about 5,800 (36%) were called active. About 23% were inconclusive and are not listed. The list shows a part of the results. Values without a mark were called inactive. Calls come from the whole dose curve; as a rule, active = well fitted curve in the direction sought with a large enough effect; inconclusive = small, poorly fitted or top-dose-only effect, or effect the other way; inactive = no such curve, though single readings can be large or run the other way.

biological target: Cytochrome P450 2C19 (Homo sapiens) (UniProt P33261); experiment: Cytochrome panel assay with activity outcomes; settings: recombinant CYP, pro-luciferin dealkylation, luminescence, p450-cyp2c19; series mostly up to 57.1 µM
Sequence (P33261 whole entry, looked up): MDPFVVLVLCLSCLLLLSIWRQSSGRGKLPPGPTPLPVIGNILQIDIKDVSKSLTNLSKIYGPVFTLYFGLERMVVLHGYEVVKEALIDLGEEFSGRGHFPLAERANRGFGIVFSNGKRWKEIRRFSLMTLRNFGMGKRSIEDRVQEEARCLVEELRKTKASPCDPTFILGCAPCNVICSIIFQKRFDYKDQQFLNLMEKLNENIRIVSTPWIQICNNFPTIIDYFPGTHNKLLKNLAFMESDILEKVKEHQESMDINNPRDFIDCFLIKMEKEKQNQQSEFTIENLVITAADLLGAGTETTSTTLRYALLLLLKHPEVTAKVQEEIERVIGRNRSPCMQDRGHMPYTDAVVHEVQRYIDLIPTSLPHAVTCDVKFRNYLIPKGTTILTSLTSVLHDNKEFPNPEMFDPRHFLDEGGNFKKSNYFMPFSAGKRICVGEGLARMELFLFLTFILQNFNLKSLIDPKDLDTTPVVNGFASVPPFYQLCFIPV
% is set by controls: 0 for no effect and ±100 for the full control effect.

Row | SMILES | AC50 | activity, negative = inhibition
1 | COCC(=O)O[C@]1(CCN(C)CCCc2nc3ccccc3[nH]2)CCc2cc(F)ccc2[C@@H]1C(C)C | inactive | –
2 | Cc1ccc2nc(-c3ccc(NC(=O)c4ccc(N)cc4)c(S(=O)(=O)O)c3)sc2c1 | – | 0.214% [at 11.4 µM]
3 | Fc1ccc(CN(C2=NCCN2)c2c(Cl)cccc2Cl)cc1 | inactive | –
4 | CCOc1c(OC(C)=O)ccc(/C=C2\N=C(SCC)SC2=O)c1[N+](=O)[O-] | 2.82 µM (active) | –
5 | CN1CCN(C(c2ccccc2)c2ccccc2)CC1 | inactive | –
6 | O=C(NNC(=O)C1CCN(S(=O)(=O)c2ccc(Cl)cc2)CC1)c1ccc(Cl)cc1 | inactive | –
7 | O=[N+]([O-])c1ccc(CS(=O)Cc2ccccc2)cc1 (stereo unspecified) | 1.26 µM (active) | –
8 | O=c1c(-c2ccc(Cl)cc2)nc2cncnc2n1Cc1ccccc1Cl | 3.98 µM (active) | –
9 | CC(=O)OC[C@@H]1O[C@H](CCO/N=C\[C@@H](C)[C@H](OCc2ccccc2)C(C)C)C=C[C@@H]1OC(C)=O | – | -11.7% [at 11.4 µM]
10 | CN(CCO)c1cc(Sc2nc3ccccc3s2)c2nonc2c1[N+](=O)[O-] | 11.2 µM (active) | –
11 | Cc1cccc(NC(=S)NNC(=O)CC(C)O)c1C (stereo unspecified) | inactive | –
12 | CN1[C@@H]2CC[C@H]1CC(OC(c1ccccc1)c1ccccc1)C2 (stereo partly specified) | inactive | –
13 | CO[C@@H]1COC(=O)C/C=C\[C@H](C)[C@H](OC)COC(=O)[C@H]2CCCN2C(=O)C/C=C\[C@H]1C | – | 3.47% [at 11.4 µM]
14 | Cc1nc2c(c(-c3ccccc3)c1C#N)C(=O)c1ccccc1-2 | 1 µM (active) | –
15 | CSc1ccc(NC(=O)NCCN2CCc3ccccc3C2)cc1 | 15.8 µM (active) | –
16 | CC(C)c1ccc(-c2nnn(CCC(=O)O)n2)cc1 | inactive | –
17 | CCC1C(=O)OCC1Cc1cncn1C (stereo unspecified) | 7.94 µM (active) | –
18 | CN(C)CCCO[C@H]1[C@H]([C@H](O)CO)O[C@H]2OC(C)(C)O[C@@H]21 | inactive | –
19 | FC(F)(F)c1ccccc1-c1ccc2ncnc(NCc3cccs3)c2c1 | 3.16 µM (active) | –
20 | O=C(CCCCC(=O)Nc1c(I)cc(I)c(C(=O)O)c1I)Nc1c(I)cc(I)c(C(=O)O)c1I | inactive | –
21 | Cc1cc(NC(=O)CSc2nc3ccsc3c(=O)n2Cc2ccccn2)n[nH]1 | 15.8 µM (active) | –
22 | S=C1N[C@H](c2ccccc2)N[C@H](c2ccccc2)S1 | 3.98 µM (active) | –
23 | COc1ncc2nc(-c3ccc(Cl)cc3)c(=O)n(C[C@H]3CCCO3)c2n1 | 10 µM (active) | –
24 | COc1cccc(/C(O)=C2/C(=O)C(=O)N(c3cc(C)on3)C2c2cccs2)c1 (stereo unspecified) | inactive | –
25 | C=C1C(=O)O[C@@H]2[C@@H]1CC/C(C)=C\CC[C@@]1(C)O[C@H]21 | inactive | –
26 | O=c1c(-c2ccc(Cl)cc2)nc2cnc(N3CCOCC3)nc2n1C1CC1 | inactive | –

Row | SMILES | AC50 | activity, negative = inhibition
27 | CNc1nc(-c2ccccc2CN(C)C)nc2ccccc12 | inactive | –
28 | CC(C)(C)c1nc(SCC(=O)Nc2ccc(N3CCOCC3)cc2)c2ccccc2n1 | 10 µM (active) | –
29 | CN(C)CCC=C1c2ccccc2C=Cc2ccccc21 | inactive | –
30 | CCN(CC)C(=O)Cn1cc(/C=C(\C#N)C(=O)N2CCN(c3ccccc3)CC2)c2ccccc21 | 2 µM (active) | –
31 | CCN=C(N)CSS(=O)(=O)O | – | -0.003% [at 11.4 µM]
32 | COC(=O)c1cc(/C=C/c2ccccc2)on1 | 35.5 µM (active) | –
33 | COc1ccccc1N/C(=N/S(=O)(=O)c1ccc(C)cc1)c1ccc(Cl)cc1 | 4.47 µM (active) | –
34 | CCC(C)NC(=O)c1ccccc1NC(=O)Nc1ccccc1 (stereo unspecified) | 10 µM (active) | –
35 | COc1ccccc1CNc1cc(-c2ccc(C(=O)N(C)C)cc2)ncn1 | inactive | –
36 | C[C@H](NCCC(c1ccccc1)c1ccccc1)c1ccccc1 | 5.01 µM (active) | –
37 | CN(C)CCN(Cc1ccc(Cl)cc1)c1ccccn1 | 6.31 µM (active) | –
38 | O=C(Cc1ccccc1[N+](=O)[O-])NCc1ccccc1Cl | 31.6 µM (active) | –
39 | CCCNC(=O)OC[C@@H]1O[C@H](CCO/N=C2\c3cc(OC)ccc3O[C@H](c3cccc(OC)c3)[C@H]2O)C=C[C@@H]1Oc1ccc(OC)cc1 | 1.58 µM (active) | –
40 | S=C(Nc1ccccc1)Nc1ccccc1C#Cc1ccccc1 | 3.16 µM (active) | –
41 | CN(C)CCSCCO | – | 28.5% [at 11.4 µM]
42 | CN(C)c1ccc(-c2ccc3ncnc(-n4ccnc4)c3c2)cc1 | 10 µM (active) | –
43 | CC1(C)CCCN(C(=O)N2c3ccccc3Sc3ccccc32)C1 | 0.562 µM (active) | –
44 | COc1cc(/C=N/NC(=O)c2ccncc2)ccc1OC(=O)c1ccc([N+](=O)[O-])cc1 | 14.1 µM (active) | –
45 | Cc1ccc(C(=O)NCCCN2CCOCC2)cc1N1CCCC1=O | inactive | –
46 | CN(C)CCn1c(=O)n(Cc2ccco2)c(=O)c2c3c(sc21)CCCCC3 | 15.8 µM (active) | –
47 | CCOC(=O)c1cc(C#N)c(Oc2ccccc2OC)nc1-c1ccccc1 | 6.31 µM (active) | –
48 | O=C(O)CC12C[C@H]3C[C@@H](CC(O)(C3)C1)C2 | – | 7.05% [at 11.4 µM]
49 | O=S(Cc1ccc(Br)cc1)Cc1nnc(SCc2ccc(Cl)cc2)n1-c1ccccc1 (stereo unspecified) | 10 µM (active) | –
50 | Cc1ccc(S(=O)(=O)/N=C(/Nc2c(C)n(C)n(-c3ccccc3)c2=O)c2ccc(Cl)cc2)cc1 | inactive | –
51 | O=c1cnc2cnc(Nc3ccccc3)nc2n1Cc1cccs1 | inactive | –
52 | CCCCCOc1ccc(OC(=O)c2ccncc2)cc1 | 3.16 µM (active) | –

Row | SMILES | AC50 | activity, negative = inhibition
53 | CCCCCCCCC(=O)NCc1cc(OC)c(O)cc1I | inactive | –
54 | CC1=NNC(=O)C1CCC(=O)N/N=C\c1ccccc1[N+](=O)[O-] (stereo unspecified) | inactive | –
55 | CC(=O)c1cc(C#N)c(Oc2cccc(C(F)(F)F)c2)nc1C | 11.2 µM (active) | –
56 | CCN(CC)C(=O)c1ccc(O)c(OC)c1 | inactive | –
57 | O=C(CSc1cccc2cccnc12)OCC(=O)c1ccccc1 | 10 µM (active) | –
58 | CCCCc1c2ccccc2nc2[nH]c3ccccc3c12 | inactive | –
59 | CC(C)C[C@H](NC(=O)[C@@H](O)[C@@H](N)Cc1ccccc1)C(=O)O | inactive | –
60 | CC1(C)O[C@H]2C[C@@H]3[C@H]4CCC5=CC(=O)CC[C@@]5(C)[C@]4(F)[C@@H](O)C[C@@]3(C)[C@@]2(C(=O)CCl)O1 | inactive | –
61 | Clc1ccc(-c2csc(N3CCC(c4ccccc4)C3)n2)cc1 (stereo unspecified) | 10 µM (active) | –
62 | N[C@@H](Cc1ncccn1)C(=O)O | – | 1.66% [at 11.4 µM]
63 | COc1ccccc1NC(=O)C1=C(C)Nc2nc(-c3ccc(N(C)C)cc3)nn2C1c1ccncc1 (stereo unspecified) | 14.1 µM (active) | –
64 | CC(C)n1nnnc1SCC(=O)c1ccc2c(c1)OCCO2 | 10 µM (active) | –
65 | Nc1cc(Cl)ccc1Oc1ccc(Cl)cc1 | 0.562 µM (active) | –
66 | O=C(O)c1ccccc1-c1ccccc1C(=O)Nc1ccc2c(c1)[nH]c(=O)c1ccccc12 | – | -24.7% [at 11.4 µM]
67 | CC1(C)C(=O)N(CCN2CCC(C(=O)c3ccc(F)cc3)CC2)c2ccccc21 | inactive | –
68 | COc1ccc(-c2ccc(/C=C3\C(=O)N(c4ccccc4)N=C3c3ccccc3)o2)c([N+](=O)[O-])c1 | 2.51 µM (active) | –
69 | CCn1c(SCc2ccc(C(=O)Nc3nccs3)cc2)nnc1-c1ccc(NC(C)=O)cc1 | 5.01 µM (active) | –
70 | Oc1c(Br)cc(CN(Cc2cc(Br)c(O)c(Br)c2)C2CCCCC2)cc1Br | – | -5.38% [at 11.4 µM]
71 | CC(C)Nc1nc(Oc2ccc(Cl)cc2)cc(C(F)(F)F)n1 | 10 µM (active) | –
72 | CN1CCN(c2ncc3nc(-c4cn(C)c5ccccc45)c(=O)n(C)c3n2)CC1 | inactive | –
73 | Nc1ncnc2c1ncn2[C@H]1O[C@@H](C(=O)OCCO)[C@@H](O)[C@H]1O | – | 4.2% [at 11.4 µM]
74 | COc1ccc(CC(NC(C)=O)C(=O)NC2CCN(C(=O)Nc3ccc(Cl)cc3)CC2)cc1OC (stereo unspecified) | inactive | –
75 | Cc1ccc2c(c1)NCC(C(=O)NC1CCCCC1)O2 (stereo unspecified) | 3.55 µM (active) | –
76 | COc1ccccc1CNc1ncncc1-c1cccc(C#N)c1 | 3.16 µM (active) | –
77 | CCOC(=O)CSC1=C(C#N)C(C)C2=C(CCCC2=O)N1 (stereo unspecified) | 0.708 µM (active) | –
78 | CCOC(=O)N1CCN(C(=O)c2ccc3c(=O)n(-c4ccc(OC)cc4)c(=S)[nH]c3c2)CC1 | inactive | –

Row | SMILES | AC50 | activity, negative = inhibition
79 | CN1CCN(c2ncc3nc(-c4cccc(C#N)c4)c(=O)n(CCC#N)c3n2)CC1 | inactive | –
80 | Cn1cccc1C(=O)N1CCC2(CC1)CCN(c1cccc(-c3ccccc3)c1)CC2 | inactive | –
81 | Cn1cnc([N+](=O)[O-])c1Sc1nc(N)nc2c1ncn2[C@H]1C[C@H](O)[C@@H](CO)O1 | – | 8.27% [at 11.4 µM]
82 | Nc1nc(-c2ccccc2)c(-c2ccccc2)c(-c2nc(N)nc(-c3ccccc3)c2-c2ccccc2)n1 | – | 13% [at 11.4 µM]
83 | C=CCn1c(=O)c(C(=O)NCCN(CC)CC)c(O)c2ccccc21 | inactive | –
84 | CNC(=O)c1nnn(Cc2ccccc2)c1NC(=O)C(F)(F)F | inactive | –
85 | COCCn1c(=O)c(-c2ccc(F)cc2)nc2cnc(N(C)C)nc21 | inactive | –
86 | COc1ccc(/C(C)=N/NC(=O)c2ccc(CSc3cccc4cccnc34)cc2)cc1OC | 2.51 µM (active) | –
87 | COC(=O)[C@@]1(Cc2ccccc2)[C@H]2c3cc(C(=O)N4CCCC4)n(Cc4nc5ccccc5[nH]4)c3C[C@H]2CN1C(=O)c1ccccc1 | 15.8 µM (active) | –
88 | O[C@H](COc1ccccc1)CN1CCCCC1 | – | 3.88% [at 11.4 µM]
89 | Cc1c(Cl)cccc1NC(=O)c1ccc(-n2ccnc2)nc1 | 0.0447 µM (active) | –
90 | O=C(CCc1nc(-c2ccccc2)no1)NCCc1ccccc1 | 5.01 µM (active) | –
91 | CCCCNC(=O)C1C2C=CC3(CN(Cc4ccccc4Cl)C(=O)C13)O2 (stereo unspecified) | 20 µM (active) | –
92 | Cc1ccc(N(Cc2ccc([N+](=O)[O-])cc2)C(=O)c2ccco2)cc1 | 10 µM (active) | –
93 | CCCCn1c(SCC(=O)N2CCCC2)nc2c1c(=O)n(C)c(=O)n2C | inactive | –
94 | Nc1nc(Nc2ccccc2)nc2c1ncn2[C@@H]1O[C@@H](CO)[C@H](O)[C@H]1O | 0.631 µM (active) | –
95 | O=C(O)Cn1c(-c2ccccc2)nc2ccccc21 | inactive | –
96 | CC1CC(C)CN(C/C=C/c2ccccc2[N+](=O)[O-])C1 (stereo unspecified) | 7.08 µM (active) | –
97 | CCCn1nc2cc(C(=O)NCCCCc3ccccc3)ccc2c1OCC | 6.31 µM (active) | –
98 | COc1ccccc1NC(=O)CN1CCN(C2c3ccccc3-c3ccccc32)CC1 | 0.708 µM (active) | –
99 | Cc1ccc(NS(=O)(=O)c2ccc(OCC(=O)Nc3cccc([N+](=O)[O-])c3)c(C)c2)cc1 | 2 µM (active) | –
100 | Cc1nn(C)c(Cl)c1NC(=O)OCc1ccc(Cl)cc1Cl | 2.24 µM (active) | –
101 | Cc1cc(C2CCCCC2)n(O)c(=O)c1 | – | -32.4% [at 25.6 µM]
